Here are results for ten compounds from PubChem BioAssay (Tox21).

Unmarked numbers belong to inactive results. Results filed as inconclusive are left out. The source made the active and inactive calls. Unless noted, the call rests on the fitted dose curve; in most records, active means well fitted curve in the direction sought with a large enough effect in the repeat runs; inconclusive means weak or mixed curves; inactive means no such curve, though single readings can be large; an effect the other way counts as inactive or inconclusive.

The nature of experiment [1]: qHTS assay for small molecule agonists of the p53 signaling pathway - cell viability (AID 651633; calls by dose curve;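 further: p53RE-bla HCT reporter cells with a stable beta-lactamase p53 reporter; series mostly up to about 83 µM; on the % scale 0 is the no-effect control and ±100 the full control effect; nearly all actives have a fitted effect of over 30% in size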). In a few lines:
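Viability counter-read: CellTiter-Glo luminescence (30 min, room temperature) in the same p53RE-bla plates. These plates had been exposed to compounds for 16 h at 37 C.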
(In qHTS, concentration-response curves come from the screen itself.)

Experiment [2] is described as follows: qHTS assay to test for compound auto fluorescence at 590 nm (red) in HepG2 cells (AID 720674). Further: on the % scale 0 is the no-effect control and ±100 the full control effect. In a few lines: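 1 hr compound incubation on HepG2 cells, 37 C, 5% CO2; plate read ex 540 nm / em 590 nm; intensities reported as Rose Bengal sodium equivalents.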
Experiment [3] in a line: qHTS assay to test for compound auto fluorescence at 590 nm (red) in HEK293 cells (AID 720679). Further: on the % scale 0 is the no-effect control and ±100 the full control effect. A digest of the protocol:
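Red-channel autofluorescence (Ex/Em 540/590 nm; Rose Bengal sodium reference) was measured after overnight 37C, 5% CO2 exposure of attached HEK293 cells, 2,000 per well in medium with 10% dialyzed FBS.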

A short description of experiment [4]: qHTS assay to test for compound auto fluorescence at 535 nm (green) in HepG2 cell free culture (AID 720686). Further: on the % scale 0 is the no-effect control and ±100 the full control effect.
The nature of experiment [5]: qHTS assay to test for compound auto fluorescence at 460 nm (blue) in HepG2 cells (AID 720687). Further: on the % scale 0 is the no-effect control and ±100 the full control effect. A digest of the protocol: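 Blue-channel autofluorescence (Ex/Em 405/460 nm, triamterene-equivalent) was measured after 1 hr compound exposure at 37 C, 5% CO2. Cells were HepG2, plated overnight at 37 C in MEM plus 10% FBS.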
Experiment [6] is described as follows: qHTS assay to identify small molecule antagonists of the glucocorticoid receptor (GR) signaling pathway - cell viability counter screen (AID 720693). Further: nearly all actives have a fitted effect of over 55% in size. Further: potency means the concentration at half of the fitted maximal effect.
The nature of experiment [7]: qHTS assay for identifying genotoxic compounds that show differential cytotoxicity against isogenic chicken DT40 cell lines with known DNA damage response pathways - wild type cell line (AID 743012). Further: nearly all actives have a fitted effect of over 60% in size. Further: potency means the concentration at half of the fitted maximal effect. A digest of the protocol: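 300 wt DT40 cells/well; cpd (DMSO) pintool-transferred after ~0.5 h at 37 C/5% CO2; 40 h incubation; CellTiter-Glo added, 30 min RT; luminescence read.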

Experiment [8] can be described thus: qHTS assay for identifying genotoxic compounds that show differential cytotoxicity against isogenic chicken DT40 cell lines with known DNA damage response pathways - Rev3 mutant cell line (AID 743014). Further: nearly all actives have a fitted effect of over 55% in size. Further: potency means the concentration at half of the fitted maximal effect.
Experiment [9] can be described thus: qHTS assay to identify small molecule antagonists of the androgen receptor (AR) signaling pathway - cell viability counter screen (AID 743033; further: nearly all actives have a fitted effect of over 45% in size; further: potency means the concentration at half of the fitted maximal effect).
A short description of experiment [10]: qHTS assay to identify small molecule antagonists of the thyroid receptor (TR) signaling pathway - cell viability counter screen (AID 743064). Further: nearly all actives have a fitted effect of over 50% in size. Further: potency means the concentration at half of the fitted maximal effect. A digest of the protocol:
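In rat pituitary GH3.TRE-Luc reporter cells co-exposed to compound and 1 nM T3 for 23.5 h, cytotoxicity was assessed with CellTiter-Fluor in the same wells, read by fluorescence.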

Experiment [11] relates to thyroid hormone receptor (rat, GH3 cells). Description: qHTS assay to identify small molecule agonists of the thyroid receptor (TR) signaling pathway (AID 743066; calls by dose curve; further: on the % scale 0 is the no-effect control and ±100 the full control effect).
Experiment [12] can be described thus: qHTS assay to identify small molecule antagonists of the estrogen receptor alpha (ER-alpha) signaling pathway - cell viability counter screen (AID 743074; calls by dose curve;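 further: HEK293 cells carrying ER-alpha-UAS-bla reporter stimulated with 17beta-estradiol; on the % scale 0 is the no-effect control and ±100 the full control effect; nearly all actives have a fitted effect of over 45% in size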).
The target in experiment [13] is Estrogen receptor (Homo sapiens) (UniProt P03372). Description: qHTS assay to identify small molecule agonists of the estrogen receptor alpha (ER-alpha) signaling pathway (AID 743075; calls by dose curve).
Estrogen receptor (Homo sapiens), sequence (P03372 whole entry, looked up): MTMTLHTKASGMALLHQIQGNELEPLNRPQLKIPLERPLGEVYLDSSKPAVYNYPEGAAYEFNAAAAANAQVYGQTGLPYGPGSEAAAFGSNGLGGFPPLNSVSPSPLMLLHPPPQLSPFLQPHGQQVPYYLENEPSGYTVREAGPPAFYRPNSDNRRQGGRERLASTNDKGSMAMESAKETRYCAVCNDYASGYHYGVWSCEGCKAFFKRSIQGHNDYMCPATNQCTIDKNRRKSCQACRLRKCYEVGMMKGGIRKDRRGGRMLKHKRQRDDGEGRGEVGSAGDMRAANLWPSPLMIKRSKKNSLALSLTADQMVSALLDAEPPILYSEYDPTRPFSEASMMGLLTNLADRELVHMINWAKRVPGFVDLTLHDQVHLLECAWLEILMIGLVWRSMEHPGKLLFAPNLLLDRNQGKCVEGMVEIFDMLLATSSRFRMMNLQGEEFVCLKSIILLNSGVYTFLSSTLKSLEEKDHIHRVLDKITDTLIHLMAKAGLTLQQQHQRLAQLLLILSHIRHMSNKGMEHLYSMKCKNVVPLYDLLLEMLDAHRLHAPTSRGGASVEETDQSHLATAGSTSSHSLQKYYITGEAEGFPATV
Experiment [14] shares this target. Description: qHTS assay to identify small molecule agonists of the estrogen receptor alpha (ER-alpha) signaling pathway using the BG1 cell line (AID 743079). Further: on the % scale 0 is the no-effect control and ±100 the full control effect; nearly all actives have a fitted effect of over 20% in size.
Experiment [15] addresses Peroxisome proliferator-activated receptor gamma (Homo sapiens) (UniProt P37231). Kind of experiment: qHTS assay to identify small molecule agonists of the peroxisome proliferator-activated receptor gamma (PPARg) signaling pathway (AID 743094; active means well fitted activation curve with a large enough effect in the signal ratio in the repeat runs, not every such curve was filed as active; the % refers to the signal ratio; further: on the % scale 0 is the no-effect control and ±100 the full control effect). In a few lines: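 Cell-based bla reporter, HEK293H background, PPARg-driven UAS. Pre-incubation 5 h, 37C, 5% CO2. Compound 17 h, 37C. Substrate 1 h RT; fluorescence.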

Experiment [16] in a line: qHTS assay to test for compound auto fluorescence at 460 nm (blue) in HEK293 cells (AID 720678). Further: on the % scale 0 is the no-effect control and ±100 the full control effect. A digest of the protocol:
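Blue-channel (Ex/Em 405/460 nm) intensity measured in HEK293 cultures after overnight compound exposure at 37C; signal expressed relative to triamterene. Cells plated 2,000 per well in 10% dialyzed FBS medium and allowed 4-5 hr to attach.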

In experiment [17] the target is Nuclear receptor subfamily 1 group I member 2 (Homo sapiens) (UniProt O75469). Kind of experiment: Human pregnane X receptor (PXR) activation by small molecules, qHTS assay (AID 1346985). Further: on the % scale 0 is the no-effect control and ±100 the full control effect; nearly all actives have a fitted effect of over 40% in size. In a few lines:
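DPX-2 cells (HepG2 co-transfected with a PXR response element and a CYP3A4-promoter luciferase construct) were seeded at 2,000 per well, rested 5 hr at 37C, then exposed to DMSO-dissolved compounds for 24 hr. Activation was read as luciferase luminescence.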

Experiment [18] has as its target Acetylcholinesterase (Homo sapiens) (UniProt P22303). Description: Acetylcholinesterase (AChE) small molecule antagonists: enzyme-based qHTS assay (AID 1347397; calls by dose curve; further: on the % scale 0 is the no-effect control and ±100 the full control effect; nearly all actives have a fitted effect of over 55% in size). The settings on record: Potency: AChE enzyme activity inhibition; outcome: AChE enzyme activity inhibition. In a few lines:
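First, recombinant human AChE (50 mU/mL as dispensed) received test compound or DMSO. Second, plates stood 30 min at room temperature. Third, DTNB and acetylthiocholine were added, followed by 10 min at room temperature and colorimetric detection.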

The target is the same in experiment [19]. Kind of experiment: Acetylcholinesterase (AChE) small molecule antagonists: fluorescence cell-based qHTS assay (AID 1347398; calls by dose curve; further: on the % scale 0 is the no-effect control and ±100 the full control effect; nearly all actives have a fitted effect of over 50% in size). The settings on record: Potency: AChE activity; outcome: AChE activity. In a few lines:
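Homogeneous quantitative HTS format. SH-SY5Y cells seeded at 2,000 per well settle overnight at 37 C. Compound pretreatment runs 30 min (37 C, 5% CO2); substrate/probe mix then reacts 40 min at RT before reading 490/520 nm.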

Experiment [20] deals with Nuclear receptor subfamily 1 group I member 2 (Homo sapiens) (UniProt O75469). Description: CYP3A4 induction through human pregnane X receptor (PXR) by small molecules, qHTS assay (AID 1346984). Further: potency means the concentration at half of the fitted maximal effect; nearly all actives have a fitted effect of over 40% in size. A digest of the protocol: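 Human PXR activation is tracked via CYP3A4 promoter-luciferase in DPX-2 (HepG2) cells. Compounds treat cells for 24hr at 37C, and luminescence is read after One-Glo.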

Acetylcholinesterase (Homo sapiens), sequence (P22303 whole entry, looked up): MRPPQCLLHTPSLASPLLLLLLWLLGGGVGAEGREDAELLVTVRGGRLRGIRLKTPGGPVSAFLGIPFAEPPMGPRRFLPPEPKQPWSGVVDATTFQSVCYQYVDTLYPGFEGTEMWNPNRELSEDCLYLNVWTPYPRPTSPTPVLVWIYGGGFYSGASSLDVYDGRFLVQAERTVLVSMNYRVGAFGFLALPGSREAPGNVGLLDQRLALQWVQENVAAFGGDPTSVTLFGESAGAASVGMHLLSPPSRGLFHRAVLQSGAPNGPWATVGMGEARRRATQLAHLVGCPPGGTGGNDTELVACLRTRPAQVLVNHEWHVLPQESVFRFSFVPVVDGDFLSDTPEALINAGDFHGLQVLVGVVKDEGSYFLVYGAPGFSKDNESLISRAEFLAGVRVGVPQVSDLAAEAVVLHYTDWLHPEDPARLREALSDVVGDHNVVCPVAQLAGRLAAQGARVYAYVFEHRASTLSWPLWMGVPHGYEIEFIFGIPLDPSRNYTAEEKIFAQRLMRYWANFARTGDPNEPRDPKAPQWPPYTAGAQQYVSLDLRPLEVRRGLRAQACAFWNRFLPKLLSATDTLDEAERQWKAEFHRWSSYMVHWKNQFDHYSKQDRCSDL
Peroxisome proliferator-activated receptor gamma (Homo sapiens), sequence (P37231 whole entry, looked up): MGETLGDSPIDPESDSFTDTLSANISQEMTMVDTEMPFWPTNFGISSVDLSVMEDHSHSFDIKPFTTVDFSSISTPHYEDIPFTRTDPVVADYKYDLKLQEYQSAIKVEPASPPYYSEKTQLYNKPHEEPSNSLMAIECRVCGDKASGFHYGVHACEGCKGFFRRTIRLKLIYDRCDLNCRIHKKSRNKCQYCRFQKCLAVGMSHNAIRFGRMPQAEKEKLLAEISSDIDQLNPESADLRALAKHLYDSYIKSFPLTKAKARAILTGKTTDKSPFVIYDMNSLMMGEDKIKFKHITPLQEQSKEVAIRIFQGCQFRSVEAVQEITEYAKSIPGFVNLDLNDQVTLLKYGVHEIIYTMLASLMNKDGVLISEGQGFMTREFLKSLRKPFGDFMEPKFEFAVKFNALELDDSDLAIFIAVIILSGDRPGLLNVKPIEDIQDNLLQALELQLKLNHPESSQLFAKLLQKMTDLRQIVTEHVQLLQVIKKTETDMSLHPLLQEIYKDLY

Turning to `C[C@@H]1[C@H](O)[C@@H](C)/C=C/C=C/CC/C=C/C=C/C=C/C=C/[C@H](O[C@H]2O[C@@H](C)[C@H](O)[C@@H](N)[C@H]2O)CC2O[C@](O)(C[C@@H](O)[C@H](O)CC[C@@H](O)C[C@@H](O)C[C@@H](O)CC(=O)O[C@H]1C)C[C@H](O)[C@H]2C(=O)O`, the Potency entry in experiment [1], in experiment [4], in [5], in experiment [6], in experiment [7] and in experiment [8] was “inactive” each time. The Potency result in experiment [9], in experiment [10], in [11], in experiment [12], in experiment [13] and in [14] was “inactive” throughout. Moreover, in experiment [15], the Potency entry is “inactive”. In addition, the compound was called inactive in experiment [2] and in experiment [3].

On to `C[C@H]1[C@H]2Cc3ccc(O)cc3[C@]1(C)CCN2CCc1ccccc1`, for which the Potency entry in experiment [1], in [4], in [5], in [6], in experiment [9] and in [11] was “inactive” in each case. In addition, the Potency entry in [12], in experiment [13] and in experiment [14] was “inactive” throughout. For the same compound, the outcome in experiment [2] and in experiment [3] was inactive. For the same compound, the Potency in experiment [7] was 6.8 µM (active); in experiment [8], 15.2 µM (active); in experiment [10], 30.4 µM (active).

For `CC(=O)O[C@H]1C[C@H](O[C@H]2[C@@H](O)C[C@H](O[C@H]3[C@@H](O)C[C@H](O[C@H]4CC[C@@]5(C)[C@H](CC[C@@H]6[C@@H]5C[C@@H](O)[C@]5(C)[C@@H](C7=CC(=O)OC7)CC[C@]65O)C4)O[C@@H]3C)O[C@@H]2C)O[C@H](C)[C@H]1O[C@@H]1O[C@H](CO)[C@@H](O)[C@H](O)[C@H]1O`, in [2], the compound was called inactive. For the same compound, the Potency result in [16], in experiment [4], in experiment [5], in experiment [10], in experiment [11] and in experiment [17] was “inactive” throughout. Also, the Potency in [6] was 0.674 µM (active); in experiment [7] it was 0.75 µM (active); in experiment [8], 0.75 µM (active); in experiment [9], 0.0756 µM (active).

With `O.O.O.O=C([O-])C(O)C(O)C(=O)[O-].O=C([O-])C(O)C(O)C(=O)[O-].[K+].[K+].[Sb].[Sb]` (stereo not given), the result in experiment [2] and in experiment [3] was inactive. For the same compound, the Potency result in [16], in experiment [4], in experiment [5], in experiment [6], in [12] and in [13] was “inactive” each time. Further, the Potency in [10] was 29.8 µM (active).

As to `CC(=O)O[C@]1(C(C)=O)CC[C@H]2[C@@H]3C=C(Cl)C4=CC(=O)[C@@H]5C[C@@H]5[C@]4(C)[C@H]3CC[C@@]21C`, the Potency result in experiment [18] and in [19] was “inactive” in each case.

With `CCN[C@@H]1C[C@H](N)[C@@H](OC2OC(CN)=CCC2N)[C@H](O)[C@H]1O[C@H]1OC[C@](C)(O)[C@H](NC)[C@H]1O` (stereo not given in full), the activity change, negative = inhibition was 0.139% [at 0.435 µM] in [18] and 7.61% [at 0.439 µM] in experiment [19].

As to `C=CC(C)(C)CC(=O)OC`, the Potency result in experiment [18] and in experiment [19] was “inactive” in each case.

As to `CCCC(=O)Nc1ccc(OCC(O)CNC(C)C)c(C(C)=O)c1` (stereo not given), the Potency entry in experiment [18] and in experiment [19] was “inactive” in each case.

Take `CC(C)(C)c1ccc(C(O)CCCN2CCC(C(O)(c3ccccc3)c3ccccc3)CC2)cc1` (stereo not given): the Potency entry in experiment [18] and in [19] was “inactive” each time.

With `CCN(CC)CCO[C@H]1CC[C@@]2(C)C(=CC[C@@H]3[C@@H]2CC[C@]2(C)C(=O)CC[C@@H]32)C1`, the outcome in [2] and in [3] was inactive. The Potency entry in [4], in experiment [5], in experiment [10], in experiment [11], in experiment [13] and in experiment [14] was “inactive” throughout. The Potency result in [15] is “inactive”. Moreover, the Potency was 0.531 µM (active) in [8] and 7.94 µM (active) in experiment [20].
